Measurements from PubChem BioAssay (NCATS).
Values joined by “and” are separate entries in the source; they are usually repeats but may differ in a detail not shown here. Equal entries are not always repeated. Records with an inconclusive call do not appear. Values without a mark were called inactive. Active and inactive are the calls of the source. Calls follow the shape of the dose curve; as a rule, active = well fitted curve in the direction sought with a large enough effect; inconclusive = small, poorly fitted or top-dose-only effect, or another doubt; inactive = no such curve, though single readings can be large; an effect the other way counts as inactive or inconclusive.

Columns and labels:
[1] = Viability qHTS for spleen associated tyrosine kinase inhibitor (SYKi) drug resistant MV4-11 cells (AID 1963824); also: nearly all actives have a fitted effect of over 35% in size; also: potency is read from the fitted curve at half-maximal effect
Procedure, shortened: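 SYK inhibitor-resistant MV4-11 AML cells, 500 per well, added to predispensed compounds and incubated 72 hr at 37 C, 5% CO2. Viability measured by CellTiter-Glo luminescence after 10 min at room temperature.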

[2] = Quantitative highthroughput screen to assess conditional lethalithy of NOMO1 cells grown in RPMI1640 with untreated serum (RPMI+s) (AID 1963876); also: nearly all actives have a fitted effect of over 35% in size; also: potency is read from the fitted curve at half-maximal effect;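 as to Viability: 100% = DMSO wells and 0% = empty wells without cells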
Procedure, shortened: (§1)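 Each medium arm—HPLM with 10% dialyzed FBS, or RPMI1640 with 5 mM glucose and 10% untreated or dialyzed FBS—was screened against an 11-point, 3-fold compound titration for 48 h at 37 °C, with CellTiter-Glo luminescence as endpoint.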

[3] = Quantitative highthroughput screen to assess conditional lethalithy of NOMO1 cells grown in Human Plasma-Like Medium with dialyzed fetal bovine serum (HPLM+ds) (AID 1963878); also: nearly all actives have a fitted effect of over 35% in size; also: potency is read from the fitted curve at half-maximal effect;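 as to Viability: 100% = DMSO wells and 0% = empty wells on each plate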
Procedure, shortened: as §1

[4] = Quantitative highthroughput screen to assess conditional lethalithy of P12 Ichikawa cells grown in Human Plasma-Like Medium with dialyzed fetal bovine serum (HPLM+ds) (AID 1963879); settings: Potency: viability; also: nearly all actives have a fitted effect of over 35% in size; also: potency is read from the fitted curve at half-maximal effect; as to Viability: series mostly up to about 46 µM
Procedure, shortened: as §1

[5] = Quantitative highthroughput screen to assess conditional lethalithy of P12 Ichikawa cells grown in RPMI1640 with dialyzed fetal bovine serum (RPMI+ds) (AID 1963880); settings: Potency: P12-Ichikawa viability; also: nearly all actives have a fitted effect of over 35% in size; also: potency is read from the fitted curve at half-maximal effect;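 as to Viability: 100% = DMSO wells and 0% = empty wells on each plate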
Procedure, shortened: as §1

[6] = Quantitative highthroughput screen to assess conditional lethalithy of P12 Ichikawa cells grown in RPMI1640 with untreated serum (RPMI+s) (AID 1963881); settings: Potency: viability; also: nearly all actives have a fitted effect of over 35% in size; also: potency is read from the fitted curve at half-maximal effect;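 as to Viability: series mostly up to about 46 µM; 100% = DMSO wells and 0% = empty wells without cells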
Procedure, shortened: as §1

[7] = Quantitative highthroughput screen to assess conditional lethalithy of SEM cells grown in Human Plasma-Like Medium with dialyzed fetal bovine serum (HPLM+ds) (AID 1963882); also: nearly all actives have a fitted effect of over 35% in size; also: potency is read from the fitted curve at half-maximal effect; as to Viability: series mostly up to about 46 µM
Procedure, shortened: as §1

[8] = Quantitative highthroughput screen to assess conditional lethalithy of SEM cells grown in RPMI1640 with unreated serum (RPMI+s) (AID 1963883); also: nearly all actives have a fitted effect of over 35% in size; also: potency is read from the fitted curve at half-maximal effect;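 as to Viability: 100% = DMSO wells and 0% = empty wells without cells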
Procedure, shortened: as §1

[9] = Quantitative highthroughput screen to assess conditional lethalithy of SEM cells grown in RPMI1640 with dialyzed fetal bovine serum (RPMI+ds) (AID 1963884); also: nearly all actives have a fitted effect of over 35% in size; also: potency is read from the fitted curve at half-maximal effect;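 as to Viability: series mostly up to about 46 µM; 100% = DMSO control wells and 0% = empty wells without cells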
Procedure, shortened: as §1

[10] = Cellular viability qHTS for adrenocortical cancer (ACC) cell line NCI-H295R (AID 1963990); also: nearly all actives have a fitted effect of over 60% in size; also: potency is read from the fitted curve at half-maximal effect
Procedure, shortened: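 IC50 and maximal efficacy derive from four-parameter logistic modelling of titration curves, with reads scaled between DMSO-only wells (0%) and doxorubicin hydrochloride (100% inhibition). Compounds spanned up to 46 uM over 48 h.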

[11] = Cellular viability qHTS for adrenocortical cancer (ACC) cell line SW-13 (AID 1963989); settings: SW-13 ACC cells viability, CellTiter-Glo, 48 h; activity (max response): stronger effect = lower value; also: nearly all actives have a fitted effect of over 65% in size; also: potency is read from the fitted curve at half-maximal effect;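 as to activity (max response): cells grown in serum-free medium with ITS supplement; % is scaled to controls: 0 for no effect and ±100 for the full control effect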
Procedure, shortened: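 Luminescent ATP read-out (CellTiter-Glo, 20 min at room temperature) measured metabolically competent SW-13 cells after 48 h compound treatment. Final concentrations spanned up to 46 uM; bortezomib served as positive control.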

[12] = Quantitative highthroughput screen to assess conditional lethalithy of NOMO1 cells grown in RPMI1640 with dialyzed fetal bovine serum (RPMI+ds) (AID 1963877);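 also: series mostly up to about 46 µM; 100% = DMSO control wells and 0% = empty wells; nearly all actives have a fitted effect of over 30% in size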
Procedure, shortened: as §1

## CC(C)(C)c1nc(-c2cccc(NS(=O)(=O)c3c(F)cccc3F)c2F)c(-c2ccnc(N)n2)s1
[1]
  Potency: 16.6 µM (active)
[2]
  Potency: 11.8 µM (active)
[3]
  Potency: 2.96 µM (active)
[4]
  Potency: inactive
[5]
  Potency: 0.743 µM (active)
[6]
  Potency: 2.96 µM (active)
[7]
  Potency: inactive
[8]
  Potency: 2.64 µM (active)
[9]
  Potency: inactive

## Clc1ccc(C(c2ccc(Cl)cc2)n2cc[n+](CC(OCc3ccc(Cl)cc3Cl)c3ccc(Cl)cc3Cl)c2)cc1 (centres undefined)
[1]
  Potency: 1.86 µM (active)
[2]
  Potency: 20.9 µM (active)
[3]
  Potency: 26.4 µM (active)
[6]
  Potency: 20.9 µM (active)
[7]
  Potency: 16.6 µM (active)
[8]
  Potency: 13.2 µM (active)
[9]
  Potency: 20.9 µM (active)
[10]
  Potency: 8.91 µM (active)

## O=C(NCC1CCCCN1)c1cc(OCC(F)(F)F)ccc1OCC(F)(F)F (centres undefined)
[1]
  Potency: inactive
[2]
  Potency: 0.332 µM (active)
[4]
  Potency: 1.87 µM (active)
[5]
  Potency: 2.96 µM (active)
[6]
  Potency: 1.66 µM (active)
[9]
  Potency: inactive
[11]
  activity (max response): -4.23%
[10]
  Potency: inactive

## O=C(c1cc(Cc2n[nH]c(=O)c3ccccc23)ccc1F)N1CCN(C(=O)C2CC2)CC1
[1]
  Potency: 16.6 µM (active)
[2]
  Potency: inactive
[5]
  Potency: 20.9 µM (active)
[8]
  Potency: 6.62 µM (active)
[10]
  Potency: inactive

## CC(C)(Sc1ccc(CCN(CCCCC2CCCCC2)C(=O)NC2CCCCC2)cc1)C(=O)O
[1]
  Potency: 18.6 µM (active)
[2]
  Potency: inactive
[3]
  Potency: inactive
[4]
  Potency: inactive
[6]
  Potency: inactive
[7]
  Potency: inactive
[8]
  Potency: inactive
[9]
  Potency: inactive
[11]
  activity (max response): 4.08%
[10]
  Potency: inactive

## COc1ncc(-c2ccc3nccc(-c4ccnnc4)c3c2)cc1NS(=O)(=O)c1ccc(F)cc1F
[1]
  Potency: 58 nM (active) and 132 nM (active)
[2]
  Potency: 0.105 µM (active)
[5]
  Potency: 2.09 µM (active)
[6]
  Potency: 0.743 µM (active)
[7]
  Potency: 0.469 µM (active)
[9]
  Potency: 0.372 µM (active)
[10]
  Potency: 0.0282 µM (active)

## CNC(=O)c1cc(Oc2ccc(NC(=O)Nc3cc(C(C)(C)C)nn3-c3ccc4ncccc4c3)c(F)c2)ccn1
[1]
  Potency: 73.1 nM (active) and 52.5 nM (active)
[2]
  Potency: inactive
[3]
  Potency: inactive
[4]
  Potency: inactive
[5]
  Potency: inactive
[6]
  Potency: inactive
[9]
  Potency: 0.469 µM (active)
[11]
  Potency: 28.2 µM (active)
[10]
  Potency: 31.6 µM (active)

## COc1ccc2c(c1)c(CC(=O)OCC(=O)O)c(C)n2C(=O)c1ccc(Cl)cc1
[1]
  Potency: inactive
[2]
  Potency: inactive
[3]
  Potency: inactive
[4]
  Potency: inactive
[5]
  Potency: inactive
[6]
  Potency: inactive
[7]
  Potency: inactive
[8]
  Potency: inactive
[9]
  Potency: inactive
[11]
  activity (max response): -2.34%
[10]
  Potency: inactive

## Cc1cccc(C)c1OCC(=O)N[C@@H](Cc1ccccc1)[C@@H](O)C[C@H](Cc1ccccc1)NC(=O)[C@H](C(C)C)N1CCCNC1=O
[1]
  Potency: 23.7 µM (active)
[2]
  Potency: inactive
[12]
  Potency: inactive
[10]
  Potency: 16.4 µM (active)

## CN(C)c1ccc(C2Nc3ccc4ccccc4c3C3=C2C(=O)CC(C)(C)C3)cc1Br (centres undefined)
[1]
  Potency: 14.8 µM (active)
[2]
  Potency: inactive
[3]
  Potency: inactive
[5]
  Potency: inactive
[6]
  Potency: inactive
[7]
  Potency: inactive
[8]
  Potency: inactive
[9]
  Potency: inactive
[11]
  activity (max response): -5.19%
[10]
  Potency: inactive

## CN(C)CC(C)(C)CNc1nn2c(-c3ccccc3)nnc2cc1C1CCC1
[1]
  Potency: 0.0103 µM (active)
[2]
  Potency: 20.9 µM (active)
[3]
  Potency: 10.5 µM (active)
[4]
  Potency: 10.5 µM (active)
[5]
  Potency: 18.7 µM (active)
[6]
  Potency: 16.6 µM (active)
[11]
  activity (max response): -3.73%

## CCN(CC)CCCCNc1nc2cc(Cl)c(Cl)cc2nc1-c1ccc(-c2cccs2)s1
[1]
  Potency: 4.68 µM (active)
[3]
  Potency: 20.9 µM (active)
[5]
  Potency: 26.4 µM (active)

## CCn1nnc2c(N3CCOCC3)nc(-c3ccc(NC(=O)Nc4ccc(C(=O)N5CCN(C)CC5)cc4)cc3)nc21
[1]
  Potency: 29.1 nM (active) and 46.8 nM (active)
[2]
  Potency: inactive
[10]
  Potency: inactive

## O=C(Nc1nnc(-c2ccco2)o1)c1cc(-c2ccccc2)nc2ccccc12
[1]
  Potency: 13.2 µM (active)
[3]
  Potency: 5.9 µM (active)
[4]
  Potency: 4.69 µM (active)
[8]
  Potency: 4.69 µM (active)
[11]
  Potency: 20 µM (active)
[10]
  Potency: 10 µM (active)

## Oc1cccc(-c2nc(N3CCOCC3)c3oc4ncccc4c3n2)c1
[1]
  Potency: 0.525 µM (active)
[12]
  Potency: inactive
[3]
  Potency: inactive
[5]
  Potency: inactive
[6]
  Potency: inactive
[7]
  Potency: 15.2 µM (active)
[8]
  Potency: 1.91 µM (active)
[9]
  Potency: 7.62 µM (active)

## CCCNCC(O)COc1ccccc1C(=O)CCc1ccccc1 (centres undefined)
[1]
  Potency: 15 µM (active) and 16.6 µM (active)
[12]
  Potency: inactive
[3]
  Potency: inactive
[4]
  Potency: inactive
[5]
  Potency: inactive
[6]
  Potency: inactive
[7]
  Potency: inactive
[8]
  Potency: inactive
[9]
  Potency: inactive

## COc1ccc(C2=N[C@H](c3ccc(Cl)cc3)[C@H](c3ccc(Cl)cc3)N2C(=O)N2CCNC(=O)C2)c(OC(C)C)c1
[1]
  Potency: 16.6 µM (active)
[3]
  Potency: 10.5 µM (active)
[4]
  Potency: 10.5 µM (active)
[7]
  Potency: 0.235 µM (active)
[8]
  Potency: 0.418 µM (active)
[9]
  Potency: 0.187 µM (active)
[11]
  Potency: 31.6 µM (active)

## CN1N=C(N)c2cn([C@@H]3O[C@H](COP(=O)(O)O)[C@@H](O)[C@@H]3O)c3ncnc1c23
[1]
  Potency: 0.0742 µM (active)
[3]
  Potency: 5.26 µM (active)
[7]
  Potency: 0.0296 µM (active)
[8]
  Potency: 0.0296 µM (active)
[9]
  Potency: 0.0074 µM (active)
